In the library only some 1.4% were active in any assay of this set; here they are far more common.
12-LOX inh = blocks human arachidonate 12S-lipoxygenase. Potency, µM (series often up to 108 µM), without a hit: at the top dose activity change, negative = inhibition, hits mostly inhibitors. AID 1671190. 580,000 compounds, 1.1% hits. P18054. purified 12hLO, xylenol orange hydroperoxide absorbance; also: potency is read from the fitted curve at half-maximal effect; % is scaled to controls: 0 for no effect and ±100 for the full control effect
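Purified human 12hLO at 150 nM in 25 mM Hepes, 0.01% Triton X-100, pH 7.0, preincubated 15 min at room temperature with compound. Reaction started with 40 uM arachidonic acid, 30 min at room temperature. Hydroperoxide measured by Fe-xylenol orange, 573/405 nm absorbance ratio.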
Vif-APOBEC3F blk = blocks the Vif interaction with APOBEC3F; Potency, µM (highest dose often 46.1 µM), for inactives: at the highest dose activity, negative = active; 390,000 compounds, 0.2% hits; HeLa A3F-eYFP + Vif (tagged APOBEC3F with the HIV-1 protein that degrades it), YFP fluorescence increase; also: potency is read from the fitted curve at half-maximal effect; % of control where 0% means no effect; nearly all actives have a fitted effect of over 65% in size
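HeLa cells stably expressing Vif plus C-terminally eYFP-tagged A3F were seeded, incubated overnight at 37 deg C, dosed with compound, incubated overnight again at 37 deg C. Yellow fluorescence (Ex 488/Em 500-530) reported blocked Vif-mediated A3F-eYFP degradation.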
pAkt inh = blocks phosphorylation of Akt. activity change, % for hits at 50 µM. Neuro2A IGF-stimulated pAkt S473 HTRF, 20 min; active compounds read low. 360,000 compounds, 0.32% hits; in the data active = activity change below about -80%; inconclusive = mostly about -51% to -80%; also: % is scaled to controls: 0 for no effect and ±100 for the full control effect
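Neuro2A cells in DMEM with 0.5% FBS, overnight at 37 deg C, given compound at single 50 µM final, then IGF (6 nM final) for 20 min at 37 deg C. Lysed; phospho-Akt Ser473 by HTRF after 24 h, 665/615 ratio.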
ASM inhibitor = inhibitors of human secretory acid sphingomyelinase; AID 504937; P17405; Potency, µM (highest dose often 57.5 µM), inactives show top-dose activity change, negative = inhibition, actives largely listed as inhibitors; 340,000 compounds, 0.006% hits; placental ASM, HMU-PC fluorogenic substrate, 60 min; also: potency is read from the fitted curve at half-maximal effect
Target sequence (P17405 47-631 limits assumed): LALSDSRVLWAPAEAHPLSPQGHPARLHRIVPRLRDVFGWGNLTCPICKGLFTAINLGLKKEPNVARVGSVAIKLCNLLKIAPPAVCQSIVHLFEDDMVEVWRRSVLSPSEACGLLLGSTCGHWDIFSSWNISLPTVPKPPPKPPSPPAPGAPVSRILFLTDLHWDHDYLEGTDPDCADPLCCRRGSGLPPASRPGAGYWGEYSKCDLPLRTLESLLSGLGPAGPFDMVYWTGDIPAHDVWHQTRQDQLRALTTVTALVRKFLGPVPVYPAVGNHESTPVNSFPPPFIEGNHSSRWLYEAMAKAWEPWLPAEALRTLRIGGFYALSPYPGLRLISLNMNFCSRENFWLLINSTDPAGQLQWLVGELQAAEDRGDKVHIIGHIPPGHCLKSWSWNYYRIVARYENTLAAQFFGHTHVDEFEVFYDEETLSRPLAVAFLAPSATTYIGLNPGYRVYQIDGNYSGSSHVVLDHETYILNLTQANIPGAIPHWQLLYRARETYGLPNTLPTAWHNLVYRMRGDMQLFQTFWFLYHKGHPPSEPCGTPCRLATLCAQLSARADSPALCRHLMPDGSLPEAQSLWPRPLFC
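Steps: dispense placental human ASM, pin compound, wait 10 min at room temperature, add HMU-PC0 substrate at 9 uM final, incubate 60 min at 37 °C, add stop solution raising pH to 10, read fluorescence.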
PTAP TSG101 blk = blocks PTAP/TSG101 interaction to inhibit HIV-1 budding. 340,000 tested, under 10 active. Q99816. AID 493005. Potency, µM (top dose mostly 115 µM), inactives show at the top dose activity change, negative = inhibition, actives largely listed as inhibitors. Fluorescence polarization, FITC-PTAP peptide / Tsg101 binding; active = well fitted inhibition curve with a large enough effect in the main read-out, with a control signal flat, not every such curve was filed as active; inconclusive = small, poorly fitted or top-dose-only effect, or effect the other way, or a change in a side signal; inactive = no such curve, though single readings can be large or run the other way; also: potency is read from the fitted curve at half-maximal effect; % of control where 0% means no effect
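Compounds were pin-transferred onto Tsg101 binding domain (10 uM final) in HEPES pH 7.5 buffer, then FITC-PTAP peptide was added at 50 nM final. After 20 min at RT, polarization reported peptide displacement across a qHTS concentration series.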
Vif-A3G inh = Vif-A3G binding inhibition. 410,000 compounds, 0.076% hits. HeLa A3G-eYFP + Vif (tagged APOBEC3G with the HIV-1 protein that degrades it), YFP fluorescence, overnight. AID 602310. Potency, µM (doses to about 46.1 µM), inactives show at the top dose activity, negative = active, hits mostly inhibitors; also: potency is read from the fitted curve at half-maximal effect; % is scaled to controls: 0 for no effect and ±100 for the full control effect; nearly all actives have a fitted effect of over 60% in size
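HeLa cells stably expressing Vif and C-terminally eYFP-tagged A3G, seeded overnight at 37 deg C, then exposed to compound by pintool overnight at 37 deg C. Rise in yellow fluorescence (Ex 488/Em 500-530, Acumen) marks blocked Vif-driven A3G degradation.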
* = called active by the depositor; [ ] = remark or other dose. Unless noted, calls follow the shape of the dose curve; as a rule, active = well fitted curve in the direction sought with a large enough effect; inconclusive = small, poorly fitted or top-dose-only effect, or another doubt; inactive = no such curve, though single readings can be large; an effect the other way counts as inactive or inconclusive.

For Cn1ncc2c(-c3ccc([S+](C)(=O)[O-])cc3)cc(C(=O)NCc3ccc(F)cc3)nc21 the results were 12-LOX inh 7%[6.33 µM].
CC/C(=C/c1sc2ccc(C)cc2[n+]1CCCS(=O)(=O)[O-])SC was read as 12-LOX inh -3%, Vif-APOBEC3F blk -13%, pAkt inh inactive, ASM inhibitor 12%, PTAP TSG101 blk -6% and Vif-A3G inh 1%.
For O=C(/C=C\c1ccc(-c2ccccc2)o1)c1ccccc1 the results were 12-LOX inh inconclusive, Vif-APOBEC3F blk -30%, pAkt inh inactive, ASM inhibitor 14%, PTAP TSG101 blk 11% and Vif-A3G inh inconclusive.
`COc1cccc(NC(=O)CNc2ccccc2C(=O)NC2CC2)c1` gave 12-LOX inh 11%.
`Cc1c(-c2nnc(-c3ccc(OC(C)C)cc3)o2)oc2ccccc12` gave 12-LOX inh -1%.
`O=C(c1cc2cc(Br)ccc2o1)c1ccc(F)cc1F` gave 12-LOX inh -7%.
`COc1ccc2[nH]cc(CCNC(=O)CCC[C@H]3NC[C@@H]4C[C@H]3CN(Cc3ccccc3)C4)c2c1` gave 12-LOX inh 4µM*.
For CCCNC(=O)c1cc(-c2ccc(OC)cc2OC)nc2ccccc12 the results were 12-LOX inh 13µM*.
For Cc1cc(C)c2oc(-c3cccc(NC(=O)c4ccco4)c3)nc2c1 the results were 12-LOX inh -27%, Vif-APOBEC3F blk -5% and Vif-A3G inh 1%.
Screening c1cncc(-c2cc(-n3ccnc3)ncn2)c1 returned 12-LOX inh 45µM*.
Screening Cc1ccc(NC(=O)N/C=C/c2ccco2)cc1C returned 12-LOX inh 28µM*, Vif-APOBEC3F blk -1%, pAkt inh inactive, ASM inhibitor -3%, PTAP TSG101 blk -1% and Vif-A3G inh -2%.
Screening Cc1ccc(C(=O)NC(=S)Nc2ccc(CN3CCOCC3)cc2)cc1 returned 12-LOX inh 35µM*, Vif-APOBEC3F blk -17%, pAkt inh inactive, ASM inhibitor 0%, PTAP TSG101 blk 0% and Vif-A3G inh -1%.
`O=c1oc2c(-c3ccc([N+](=O)[O-])cc3)cc(O)cc2s1` gave 12-LOX inh 40µM*, Vif-APOBEC3F blk 15%, pAkt inh inactive, ASM inhibitor -1%, PTAP TSG101 blk -1% and Vif-A3G inh -2%.
For CN1/C(=C\C(=O)c2cccs2)Sc2ccccc21 the results were 12-LOX inh inconclusive, Vif-APOBEC3F blk 0%, pAkt inh -104%*, ASM inhibitor 282%, PTAP TSG101 blk -6% and Vif-A3G inh -13%.
CN1C(=O)C2(C(C#N)=C(N)N(c3cc(Cl)cc(Cl)c3)C3=C2C(=O)CCC3)c2ccccc21 (stereo unspecified) was read as 12-LOX inh 2%, Vif-APOBEC3F blk -17%, pAkt inh inactive, ASM inhibitor 0%, PTAP TSG101 blk -7% and Vif-A3G inh 1%.
CCc1ccccc1N(CC)C(=O)CCc1nc(-c2ccc(C)cc2)no1 was read as 12-LOX inh 73%, Vif-APOBEC3F blk -15%, pAkt inh -116%*, ASM inhibitor -14%, PTAP TSG101 blk -1% and Vif-A3G inh 0%.
For CCc1ccc(C(=O)N2CCC(C3CCNC3)CC2)cc1 (stereo unspecified) the results were 12-LOX inh -4%.
For O=C(N/N=C/c1ccccc1Br)c1csc2ccccc12 the results were 12-LOX inh -19%.
O=C(/C=C/c1ccccc1)NC(=S)NNC(=O)c1ccccc1 was read as 12-LOX inh 6.3µM*.
For CC(=O)Nc1ccc(NC(=O)c2cc(-c3ccco3)nc3ccccc23)cc1 the results were 12-LOX inh 11µM*.
CC(C)(C)C(=O)c1sc2nc(-c3cccs3)cc(C(F)(F)F)c2c1N was read as 12-LOX inh -30%, Vif-APOBEC3F blk 2.8µM*, pAkt inh inactive, ASM inhibitor 2%, PTAP TSG101 blk inconclusive and Vif-A3G inh inconclusive.
For Cc1cccc(C(=O)NC(CC(=O)O)c2ccc(C(C)(C)C)cc2)c1 (stereo unspecified) the results were 12-LOX inh -33%.
CC(=O)Nc1ccc(CN2CC(Oc3ccc(F)c(F)c3)C2)cc1 was read as 12-LOX inh 0%[6.33 µM].
For COc1ccccc1-c1cc(-c2ccccc2)nc(SC(C(N)=O)c2ccccc2)c1C#N (stereo unspecified) the results were 12-LOX inh 14%, Vif-APOBEC3F blk inconclusive, pAkt inh -91%*, ASM inhibitor 3%, PTAP TSG101 blk -2% and Vif-A3G inh inconclusive.
`C/C(=N\O)c1ccc2c3c([nH]c2c1)CCCC3` gave 12-LOX inh 3%, Vif-APOBEC3F blk -5%, pAkt inh -90%*, ASM inhibitor 27%, PTAP TSG101 blk -14% and Vif-A3G inh -16%.
For Cc1c(NC(=S)NC(=O)c2ccc(-c3ccc(Cl)cc3)o2)cccc1C(=O)O the results were 12-LOX inh 28µM*, Vif-APOBEC3F blk 0%, pAkt inh inactive, ASM inhibitor -2%, PTAP TSG101 blk 0% and Vif-A3G inh 0%.
Screening Cc1oc2cc(OCC(=O)O)ccc2c(=O)c1Oc1ccccc1Br returned 12-LOX inh 32µM*.
O=C(c1ccncc1)N(c1ccc(N2CCOCC2)cc1)C(c1ccccc1)c1nc2ccccc2[nH]1 (stereo unspecified) was read as 12-LOX inh 11µM*, pAkt inh inactive and Vif-A3G inh -1%.
CC(=NNC(=S)SCc1ccccc1)c1ccccn1 was read as 12-LOX inh inconclusive, Vif-APOBEC3F blk -12%, pAkt inh inactive, ASM inhibitor -6%, PTAP TSG101 blk -1% and Vif-A3G inh -5%.
Screening FC(F)(F)c1ccc(N2CCN(c3ncnc4c3nnn4Cc3ccccc3)CC2)nc1 returned 12-LOX inh 6%, Vif-APOBEC3F blk -3%, pAkt inh -86%*, ASM inhibitor -1%, PTAP TSG101 blk -3% and Vif-A3G inh 0%.
CCOC(=O)c1sc(NC(C)=O)c(C(=O)OCC)c1C was read as 12-LOX inh 23%, Vif-APOBEC3F blk 6%, pAkt inh inactive, ASM inhibitor -1%, PTAP TSG101 blk -8% and Vif-A3G inh 1%.
Screening CC(CNC(=O)Cn1cc(C(N)=O)c2ccccc21)c1ccccc1 (stereo unspecified) returned 12-LOX inh -7%.
CN(Cc1ccccc1)C(=O)C1CCN(Cc2cc3ccccc3n2Cc2ccccc2)CC1 was read as 12-LOX inh 45µM*, Vif-APOBEC3F blk -7% and Vif-A3G inh 5%.

High-throughput results from PubChem BioAssay.
